According to PubChem BioAssay (NCATS):
Inconclusive results are not listed. Calls of active or inactive are those of the source. Calls follow the shape of the dose curve; as a rule, active = well fitted curve in the direction sought with a large enough effect; inconclusive = small, poorly fitted or top-dose-only effect, or another doubt; inactive = no such curve, though single readings can be large; an effect the other way counts as inactive or inconclusive.

Key:
[1] = qHTS for Inflammasome Signaling Inhibitors: IL-1-beta AlphaLISA screen against the NCATS CANVASS Library (AID 1347379); conditions: THP-1 LPS/ATP, IL-1B AlphaLISA secretion, 16 h;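 also: human THP-1 cells primed with LPS then triggered with ATP; secreted IL-1B measured as AlphaLISA emission at 615 nm; potency is read from the fitted curve at half-maximal effect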
Outline: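 Human THP-1 cells were pretreated 1 hr at 37 °C with compounds (up to 57.5 uM final), then stimulated with LPS (250 ng/mL final) and ATP (1.25 mM final). Secreted IL-1B was read by AlphaLISA after 16 hr.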

[2] = Inflammasome Signaling qHTS Counterscreen: IL-1-beta AlphaLISA counterscreen against the NCATS CANVASS Library (AID 1347381); conditions: Purified IL-1beta AlphaLISA signal interference counterscreen; series mostly up to 57.5 µM;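 also: cell-free check with purified IL-1β in medium and no THP-1 cells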
Outline: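 To flag interference with the AlphaLISA read-out, a known amount of purified IL-1-beta (4 pg) replaced cell supernatant. Detection used anti-IL-1-beta acceptor beads, biotinylated antibody and streptavidin donor beads at room temperature.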

[3] = qHTS assay for small molecule disruptors of mitochondrial membrane potential screened against the NCATS CANVASS Library (AID 1347389); conditions: HepG2 mitochondrial membrane potential, m-MPI red/green ratio, 1.5 h; also: potency is read from the fitted curve at half-maximal effect; nearly all actives have a fitted effect of over 60% in size
Outline: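 Compounds tested in 11-point qHTS series on HepG2 cells for 1 hr; membrane-potential dye added for 30 min at 37C. Lower red-to-green ratio indicates loss of potential.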

[4] = Secretion counterscreen for inhibitors of the SERCaMP assay screened against the NCATS CANVASS Library (AID 1347390); conditions: SH-SY5Y constitutive GLuc secretion, luminescence, 20 h;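 also: light from luciferase secreted into medium read as a measure of general secretion; potency is read from the fitted curve at half-maximal effect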
Outline: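 Natural products are titrated in an 11-point series up to 77 uM onto SH-SY5Y-GLuc STOP cells for 20 h. Secreted reporter activity is measured as coelenterazine-driven luminescence, with Brefeldin A on each plate.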

[5] = qHTS for activators of Nrf2/ARE signaling pathway screened against the NCATS CANVASS Library (AID 1347391); conditions: ARE-bla HepG2, beta-lactamase reporter, 16 h; also: potency is read from the fitted curve at half-maximal effect; nearly all actives have a fitted effect of over 60% in size
Outline: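 Cells carrying an ARE-driven beta-lactamase reporter (HepG2 background) are dosed for 16 h, then stained with CCF4. Cell viability in the same wells is measured by CellTiter-Glo luminescence.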

[6] = qHTS for inhibitors of ER calcium dysfunction: SERCaMP assay screened against the NCATS CANVASS Library (AID 1347393); conditions: SH-SY5Y GLuc-SERCaMP (Gaussia luciferase released on ER calcium loss) secretion, thapsigargin, luminescence; also: potency is read from the fitted curve at half-maximal effect; nearly all actives have a fitted effect of over 40% in size
Source text: (§1) Natural products and their derivatives continue to be wellsprings of nascent therapeutic potential. However, many laboratories have limited resources for biological evaluation, leaving their previously isolated or synthesized compounds largely or completely untested. To address this issue, the Canvass library of natural products was assembled (https://tripod.nih.gov/canvass), in collaboration with academic and industry researchers, for quantitative high-throughput screening (qHTS) across a diverse set of cell-based and biochemical assays. The pure (>85% purity by liquid chromatography/mass spectrometry [LC/MS]) Canvass library of 346 natural products were submitted by 45 academic laboratories and companies around the world. We collected pure natural products to circumvent deconvolution and structure elucidation due to time and resource limitations. The library was formatted into 1536-well plates and evaluated in 50 qHTS (in an 11-pnt concentration series) bioassays with broad scope of disease-relevant mechanisms. The resulting data set from 50 different assays was then systematically analyzed to identify overall trends and specific natural products with interesting biological activities. […]
SERCaMP assay protocol: 1. […] Luminescence signal was obtained via the ViewLux plate reader (Perkin Elmer) using the clear emission filter and 1x binning, 5 seconds exposure settings.

[7] = Vero-766 cells viability qHTS against the NCATS CANVASS Library: Counterscreen for Zika virus inhibition assay (AID 1347394); conditions: Vero 766 viability, CellTiter-Glo luminescence, 72 h; also: potency is read from the fitted curve at half-maximal effect; nearly all actives have a fitted effect of over 60% in size
Outline: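 Counterscreen for toxicity: Vero 766 cells exposed 72 h to an 11-point compound series, viability by CellTiter-Glo.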

[8] = qHTS for inhibitors of Wild type Zika virus screened against the NCATS CANVASS Library (AID 1347396); conditions: Vero cells, Zika virus CPE, CellTiter-Glo, 72 h; series mostly up to 45.9 µM;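 also: ATP luminescence of surviving cells so rescue from viral cell killing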
Outline: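 Protection against wild-type Zika cytopathic effect is measured in African green monkey Vero 766 cells exposed to an 11-point compound series. Surviving cells are quantified by CellTiter Glo luminescence after 72 h.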

[9] = Viability qHTS for inhibitors of the SERCaMP assay screened against the NCATS CANVASS Library (AID 1347400); conditions: SH-SY5Y SERCaMP cells viability, CellTiter-Glo, 48 h; also: potency is read from the fitted curve at half-maximal effect; nearly all actives have a fitted effect of over 70% in size
Outline: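 Cytotoxicity counter-screen: ATP content (CellTiter-Glo luminescence) of SH-SY5Y-GLuc SERCaMP MJH297 cells after 48 h at 37C with compounds in an 11-point qHTS series.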

[10] = Redox Reaction Profiling qHTS: Assay Interference Panel against the NCATS CANVASS Library (AID 1347401); conditions: resazurin-DTT redox cycling, fluorescence, 15 min; series mostly up to 57.1 µM
Source text: as §1, with “The pure (>85% purity by liquid chromatography/mass spectrometry [LC/MS]) Canvass library of 346 natural products were submitted by 45 academic laboratories and companies around the world. We collected pure natural products to circumvent deconvolution and structure elucidation due to time and resource limitations.” left out
Redox Profiling assay protocol: 1. […] An initial fluorescence readout was obtained using the ViewLux plate reader (PerkinElmer) using a 525 nm excitation and a 598 nm emission filters. […] After incubation, the final fluorescence readout was obtained using the ViewLux plate reader (PerkinElmer) using a 525 nm excitation and a 598 nm emission filters.

Measured: Potency

C=C1C(=O)O[C@H]2[C@H]1CC/C(C)=C/CC[C@@]1(C)O[C@@H]21
inactive: [2] | [8] | [10]
active: [1] 5.44 µM | [3] 20.9 µM | [4] 15.3 µM | [5] 2.09 µM | [6] 1.72 µM | [7] 29.5 µM | [9] 13.5 µM
